Data taken from the supplement of paper PMC11732987, “Enantioselective OTUD7B fragment discovery through chemoproteomics screening and high-throughput optimisation” (Communications Chemistry, 2025).

Experiments:
Assay in all cases: log2 ratio of Biotin-Ahx-Ub-VS probe labelling (fragment/DMSO); higher = less target engagement (more negative = stronger competition), active = hit call of the paper (q ≤ 0.05, log2 ratio ≤ -1)
Settings in all cases: compound concentration: 200 uM; treatment time: 3 h
USP19 = target: T1, USP19 (UniProt O94966)
T1 sequence (whole entry): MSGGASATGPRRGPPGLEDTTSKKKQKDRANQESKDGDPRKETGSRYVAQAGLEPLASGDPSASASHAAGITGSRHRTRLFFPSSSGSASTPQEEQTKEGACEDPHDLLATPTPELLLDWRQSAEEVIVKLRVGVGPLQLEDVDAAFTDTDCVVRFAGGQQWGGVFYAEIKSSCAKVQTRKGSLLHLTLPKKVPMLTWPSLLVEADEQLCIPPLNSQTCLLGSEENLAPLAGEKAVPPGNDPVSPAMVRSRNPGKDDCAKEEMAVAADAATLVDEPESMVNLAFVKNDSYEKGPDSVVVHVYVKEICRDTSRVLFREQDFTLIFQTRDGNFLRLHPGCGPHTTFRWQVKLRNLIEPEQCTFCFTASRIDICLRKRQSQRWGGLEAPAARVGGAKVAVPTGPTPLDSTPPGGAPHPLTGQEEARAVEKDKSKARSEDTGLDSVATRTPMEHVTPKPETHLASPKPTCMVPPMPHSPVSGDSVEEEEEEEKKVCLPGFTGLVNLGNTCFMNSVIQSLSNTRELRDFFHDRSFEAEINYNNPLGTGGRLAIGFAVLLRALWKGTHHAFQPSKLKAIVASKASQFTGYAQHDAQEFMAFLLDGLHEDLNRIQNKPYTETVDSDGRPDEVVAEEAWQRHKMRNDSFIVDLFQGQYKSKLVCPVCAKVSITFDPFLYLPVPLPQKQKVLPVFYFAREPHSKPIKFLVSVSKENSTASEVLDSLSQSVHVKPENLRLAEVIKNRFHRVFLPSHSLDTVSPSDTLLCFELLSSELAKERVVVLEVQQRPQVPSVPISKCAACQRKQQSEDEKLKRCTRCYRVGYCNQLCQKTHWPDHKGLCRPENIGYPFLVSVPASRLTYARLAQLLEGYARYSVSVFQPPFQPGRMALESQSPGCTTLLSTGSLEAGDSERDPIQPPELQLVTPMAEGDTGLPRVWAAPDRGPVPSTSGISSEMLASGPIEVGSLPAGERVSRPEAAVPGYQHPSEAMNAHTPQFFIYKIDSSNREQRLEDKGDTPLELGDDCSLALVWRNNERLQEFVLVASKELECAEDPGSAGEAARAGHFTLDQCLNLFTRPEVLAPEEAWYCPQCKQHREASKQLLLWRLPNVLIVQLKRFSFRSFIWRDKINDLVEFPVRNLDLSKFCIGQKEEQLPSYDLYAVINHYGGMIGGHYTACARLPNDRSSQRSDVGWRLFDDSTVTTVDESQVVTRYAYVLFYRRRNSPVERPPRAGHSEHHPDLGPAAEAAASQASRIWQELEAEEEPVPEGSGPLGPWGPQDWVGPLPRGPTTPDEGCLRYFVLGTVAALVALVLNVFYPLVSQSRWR
How it was run: (§1)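 Average log2 ratios of fragment over vehicle were obtained by unpaired t-test from global-median-normalised Spectronaut label-free quantities. Proteins with ≥2 unique peptides were included. HEK293T lysate (495 µg per sample) was treated in triplicate with fragment at 200 µM or vehicle for 3 h, then with Biotin-Ahx-Ub-VS at 0.5 µM final for 1 h, and labelled DUBs were NeutrAvidin-enriched and run by diaPASEF LC-MS/MS.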

USP22 = target: T2, USP22 (UniProt Q9UPT9)
T2 sequence (whole entry): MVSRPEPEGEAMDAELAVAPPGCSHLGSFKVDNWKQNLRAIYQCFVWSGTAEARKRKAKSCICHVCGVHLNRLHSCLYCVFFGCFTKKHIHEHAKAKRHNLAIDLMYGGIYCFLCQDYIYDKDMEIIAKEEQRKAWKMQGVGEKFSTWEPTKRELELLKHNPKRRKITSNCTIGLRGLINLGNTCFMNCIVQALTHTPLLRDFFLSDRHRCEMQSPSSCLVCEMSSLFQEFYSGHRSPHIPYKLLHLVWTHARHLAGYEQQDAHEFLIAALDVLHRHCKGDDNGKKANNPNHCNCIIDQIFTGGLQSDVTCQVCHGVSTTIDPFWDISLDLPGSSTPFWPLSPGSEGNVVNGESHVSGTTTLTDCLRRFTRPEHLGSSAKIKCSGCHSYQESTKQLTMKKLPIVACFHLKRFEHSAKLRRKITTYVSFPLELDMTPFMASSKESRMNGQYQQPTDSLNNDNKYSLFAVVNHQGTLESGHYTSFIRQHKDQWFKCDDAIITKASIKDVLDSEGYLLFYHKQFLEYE
How it was run: as §1

USP24 = USP24 (UniProt Q9UPU5)
How it was run: as §1

USP25 = target: T3, USP25 (UniProt Q9UHP3)
T3 sequence (whole entry): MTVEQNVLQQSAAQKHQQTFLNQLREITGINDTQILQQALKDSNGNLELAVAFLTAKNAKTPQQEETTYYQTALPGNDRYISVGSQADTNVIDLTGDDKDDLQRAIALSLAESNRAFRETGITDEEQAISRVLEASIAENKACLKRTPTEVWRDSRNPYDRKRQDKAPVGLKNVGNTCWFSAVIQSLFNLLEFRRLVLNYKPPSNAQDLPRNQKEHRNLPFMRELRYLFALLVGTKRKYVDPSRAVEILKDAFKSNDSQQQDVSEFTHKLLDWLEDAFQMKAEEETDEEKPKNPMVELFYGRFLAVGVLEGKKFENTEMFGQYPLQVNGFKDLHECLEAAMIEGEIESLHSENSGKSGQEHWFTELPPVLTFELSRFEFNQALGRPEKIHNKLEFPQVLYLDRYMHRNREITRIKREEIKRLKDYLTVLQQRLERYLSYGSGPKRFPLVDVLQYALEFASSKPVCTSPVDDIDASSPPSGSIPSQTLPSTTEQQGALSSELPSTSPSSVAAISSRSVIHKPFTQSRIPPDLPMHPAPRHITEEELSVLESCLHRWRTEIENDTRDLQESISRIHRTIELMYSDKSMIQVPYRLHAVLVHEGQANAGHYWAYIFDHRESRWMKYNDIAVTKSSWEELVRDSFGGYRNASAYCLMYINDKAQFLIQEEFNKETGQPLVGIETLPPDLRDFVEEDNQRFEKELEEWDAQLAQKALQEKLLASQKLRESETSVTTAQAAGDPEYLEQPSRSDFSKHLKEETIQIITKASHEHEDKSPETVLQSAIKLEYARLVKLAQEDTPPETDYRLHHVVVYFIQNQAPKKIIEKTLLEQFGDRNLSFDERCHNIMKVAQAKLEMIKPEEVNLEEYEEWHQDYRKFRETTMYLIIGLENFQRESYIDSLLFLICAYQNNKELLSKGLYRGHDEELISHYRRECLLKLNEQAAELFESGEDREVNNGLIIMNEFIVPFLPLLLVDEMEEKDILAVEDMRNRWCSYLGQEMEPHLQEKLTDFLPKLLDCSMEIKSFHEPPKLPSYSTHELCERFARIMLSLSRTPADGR
How it was run: as §1

USP28 = target: T4, USP28 (UniProt Q96RU2)
T4 sequence (whole entry): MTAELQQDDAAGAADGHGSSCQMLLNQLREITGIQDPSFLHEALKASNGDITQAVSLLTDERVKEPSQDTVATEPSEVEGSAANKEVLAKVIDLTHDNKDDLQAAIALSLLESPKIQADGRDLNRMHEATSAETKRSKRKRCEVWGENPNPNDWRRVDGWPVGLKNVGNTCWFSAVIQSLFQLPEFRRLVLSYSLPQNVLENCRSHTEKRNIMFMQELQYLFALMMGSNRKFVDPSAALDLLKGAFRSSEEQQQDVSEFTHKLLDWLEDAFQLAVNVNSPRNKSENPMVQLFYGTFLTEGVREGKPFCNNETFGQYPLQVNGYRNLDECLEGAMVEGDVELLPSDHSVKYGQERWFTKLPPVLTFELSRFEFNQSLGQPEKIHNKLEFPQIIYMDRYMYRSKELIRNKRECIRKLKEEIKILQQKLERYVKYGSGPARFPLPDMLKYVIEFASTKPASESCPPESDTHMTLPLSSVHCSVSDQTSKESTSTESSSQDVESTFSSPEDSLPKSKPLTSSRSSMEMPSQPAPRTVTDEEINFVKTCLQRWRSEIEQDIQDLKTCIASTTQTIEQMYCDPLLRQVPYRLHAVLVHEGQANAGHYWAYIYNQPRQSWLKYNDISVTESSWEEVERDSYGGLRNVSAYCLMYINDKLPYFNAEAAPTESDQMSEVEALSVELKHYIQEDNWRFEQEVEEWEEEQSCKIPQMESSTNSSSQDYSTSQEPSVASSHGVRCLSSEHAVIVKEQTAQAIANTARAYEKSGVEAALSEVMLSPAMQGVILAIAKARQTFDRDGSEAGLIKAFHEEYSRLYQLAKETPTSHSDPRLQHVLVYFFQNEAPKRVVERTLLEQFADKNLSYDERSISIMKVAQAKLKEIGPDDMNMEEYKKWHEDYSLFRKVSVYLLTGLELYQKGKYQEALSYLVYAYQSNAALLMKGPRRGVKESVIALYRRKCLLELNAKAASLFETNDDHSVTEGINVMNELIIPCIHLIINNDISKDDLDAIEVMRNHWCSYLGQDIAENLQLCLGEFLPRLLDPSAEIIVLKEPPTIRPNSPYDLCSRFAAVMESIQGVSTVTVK
How it was run: as §1

Measured: log2 ratio of Biotin-Ahx-Ub-VS probe labelling

Chain of USP24 (Q9UPU5 whole entry): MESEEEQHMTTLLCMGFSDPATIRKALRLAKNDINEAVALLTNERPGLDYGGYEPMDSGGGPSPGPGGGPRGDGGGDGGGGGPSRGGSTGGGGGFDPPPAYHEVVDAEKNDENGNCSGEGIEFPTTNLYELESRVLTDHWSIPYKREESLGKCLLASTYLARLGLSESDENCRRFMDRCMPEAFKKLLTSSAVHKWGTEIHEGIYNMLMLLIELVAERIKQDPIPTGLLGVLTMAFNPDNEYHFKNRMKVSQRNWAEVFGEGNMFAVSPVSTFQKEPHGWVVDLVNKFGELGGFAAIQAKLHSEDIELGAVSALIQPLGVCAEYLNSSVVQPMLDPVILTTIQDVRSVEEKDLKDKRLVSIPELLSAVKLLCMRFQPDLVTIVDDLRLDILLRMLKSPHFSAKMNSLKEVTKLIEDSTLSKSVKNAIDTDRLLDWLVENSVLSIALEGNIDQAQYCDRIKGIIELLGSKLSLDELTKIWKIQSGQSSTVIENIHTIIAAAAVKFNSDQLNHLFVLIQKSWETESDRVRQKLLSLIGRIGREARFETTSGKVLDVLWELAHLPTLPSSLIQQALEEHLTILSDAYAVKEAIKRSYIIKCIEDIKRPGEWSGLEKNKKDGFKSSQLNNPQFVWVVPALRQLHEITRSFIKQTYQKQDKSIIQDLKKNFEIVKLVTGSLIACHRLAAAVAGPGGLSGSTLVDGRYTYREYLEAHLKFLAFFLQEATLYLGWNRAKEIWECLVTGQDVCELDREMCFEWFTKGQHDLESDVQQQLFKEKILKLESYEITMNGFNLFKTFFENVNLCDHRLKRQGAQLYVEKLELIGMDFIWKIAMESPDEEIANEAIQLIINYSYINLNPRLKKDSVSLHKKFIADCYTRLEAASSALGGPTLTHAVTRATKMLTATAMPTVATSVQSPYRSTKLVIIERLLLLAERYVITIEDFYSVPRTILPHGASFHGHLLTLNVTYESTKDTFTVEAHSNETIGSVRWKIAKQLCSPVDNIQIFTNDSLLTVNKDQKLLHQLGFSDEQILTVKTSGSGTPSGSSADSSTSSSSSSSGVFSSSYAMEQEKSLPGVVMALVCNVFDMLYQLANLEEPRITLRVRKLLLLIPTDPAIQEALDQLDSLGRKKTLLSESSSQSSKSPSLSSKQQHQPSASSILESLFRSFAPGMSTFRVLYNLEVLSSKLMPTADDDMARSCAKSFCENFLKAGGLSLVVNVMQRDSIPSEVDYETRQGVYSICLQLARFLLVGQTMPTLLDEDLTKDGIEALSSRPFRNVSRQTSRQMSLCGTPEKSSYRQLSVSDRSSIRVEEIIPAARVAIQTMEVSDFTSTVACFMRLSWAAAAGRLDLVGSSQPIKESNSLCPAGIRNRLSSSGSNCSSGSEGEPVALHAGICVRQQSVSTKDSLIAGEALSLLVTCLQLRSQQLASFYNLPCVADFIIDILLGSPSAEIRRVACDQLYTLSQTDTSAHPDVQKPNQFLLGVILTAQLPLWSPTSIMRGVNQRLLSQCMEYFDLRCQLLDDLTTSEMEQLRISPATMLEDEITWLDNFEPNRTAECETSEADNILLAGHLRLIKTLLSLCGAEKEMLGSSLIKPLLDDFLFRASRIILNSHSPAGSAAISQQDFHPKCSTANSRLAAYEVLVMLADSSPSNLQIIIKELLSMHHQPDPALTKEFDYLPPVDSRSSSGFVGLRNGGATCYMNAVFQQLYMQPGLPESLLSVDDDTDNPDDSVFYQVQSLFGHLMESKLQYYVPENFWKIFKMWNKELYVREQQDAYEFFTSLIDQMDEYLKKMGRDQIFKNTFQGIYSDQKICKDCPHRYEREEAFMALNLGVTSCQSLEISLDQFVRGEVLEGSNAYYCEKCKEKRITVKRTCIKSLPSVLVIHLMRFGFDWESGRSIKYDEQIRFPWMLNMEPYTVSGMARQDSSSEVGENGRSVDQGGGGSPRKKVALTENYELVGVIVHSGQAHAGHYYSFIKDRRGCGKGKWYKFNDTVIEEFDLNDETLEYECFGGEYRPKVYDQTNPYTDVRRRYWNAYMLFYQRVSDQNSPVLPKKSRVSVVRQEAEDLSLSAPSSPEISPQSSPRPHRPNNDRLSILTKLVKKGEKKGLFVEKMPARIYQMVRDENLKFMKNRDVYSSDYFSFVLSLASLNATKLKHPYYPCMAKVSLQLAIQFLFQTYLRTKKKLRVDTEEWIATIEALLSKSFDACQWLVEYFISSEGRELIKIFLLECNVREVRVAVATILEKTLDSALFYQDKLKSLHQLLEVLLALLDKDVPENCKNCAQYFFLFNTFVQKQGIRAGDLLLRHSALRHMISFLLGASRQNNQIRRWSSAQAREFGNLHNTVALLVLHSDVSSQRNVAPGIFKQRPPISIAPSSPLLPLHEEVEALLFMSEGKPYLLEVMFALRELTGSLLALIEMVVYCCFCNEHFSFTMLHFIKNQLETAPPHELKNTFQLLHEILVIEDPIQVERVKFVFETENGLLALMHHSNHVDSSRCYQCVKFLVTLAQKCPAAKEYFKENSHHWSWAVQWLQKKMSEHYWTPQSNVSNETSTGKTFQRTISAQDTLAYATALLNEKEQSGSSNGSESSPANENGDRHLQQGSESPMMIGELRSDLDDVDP

O=C(CCl)N1CCc2ccccc2C(O)C1 (stereo not given)
inactive: USP19 -0.315 | USP22 -0.345 | USP24 -0.483 | USP25 -0.343 | USP28 -0.698
